{
  "source": "paper PMC8384837",
  "about": "“Expanding the binding specificity for RNA recognition by a PUF domain”",
  "experiment_in_all_cases": "yeast three-hybrid, YBZ-1, SC-Leu-His + 0.5 mM 3-AT, 4 days",
  "conditions_in_all_cases": "tags: N-Gal4 AD-HA kept; label: inside an RPR1-promoter hybrid RNA with tandem MS2 sites; ssRNA",
  "key": {"[1]": {"molecular_target": "T1, PUM1 PUF domain R6-SWQ (Homo sapiens, UniProt Q14671 828-1176, N1043S;Y1044W)", "T1 sequence": "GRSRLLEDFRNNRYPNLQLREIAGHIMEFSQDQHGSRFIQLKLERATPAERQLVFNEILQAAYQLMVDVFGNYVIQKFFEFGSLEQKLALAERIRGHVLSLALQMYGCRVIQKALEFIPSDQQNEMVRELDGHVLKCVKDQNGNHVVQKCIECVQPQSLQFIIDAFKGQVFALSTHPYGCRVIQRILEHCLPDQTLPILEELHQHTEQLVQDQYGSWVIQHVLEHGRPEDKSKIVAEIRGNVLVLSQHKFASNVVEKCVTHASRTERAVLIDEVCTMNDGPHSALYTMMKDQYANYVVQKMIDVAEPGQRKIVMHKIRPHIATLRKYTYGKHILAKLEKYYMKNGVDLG", "summary_of_the_method": "(§1)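 The interaction score is the log change in variant frequency from input to selection. Scores were computed in log2 with a pseudocount of 1 for absent variants, using Illumina sequencing of PCR-amplified repeat regions. The input came from four days on SC-Leu and the selection from four days on SC-Leu-His + 0.5 mM 3-AT. The cells were strain YBZ-1 (LexA–MS2 coat fusion, HIS3 reporter) co-expressing Pumilio-1 PUF domain libraries and matching RNA elements from a centromeric plasmid.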"}, "[2]": {"molecular_target": "PUM1 PUF domain R3-TRP (Homo sapiens, UniProt Q14671 828-1176, C935T;Q939P)", "summary_of_the_method": "as §1"}, "[3]": {"molecular_target": "PUM1 PUF domain R3-FWR (Homo sapiens, UniProt Q14671 828-1176, C935F;R936W;Q939R)", "summary_of_the_method": "as §1"}, "[4]": {"molecular_target": "PUM1 PUF domain R5-LHR (Homo sapiens, UniProt Q14671 828-1176, C1007L;R1008H;Q1011R)", "summary_of_the_method": "as §1"}, "[5]": {"molecular_target": "PUM1 PUF domain R8-TRR (Homo sapiens, UniProt Q14671 828-1176, N1122T;Y1123R;Q1126R)", "summary_of_the_method": "as §1"}, "[6]": {"molecular_target": "PUM1 PUF domain R3-GFD (Homo sapiens, UniProt Q14671 828-1176, C935G;R936F;Q939D)", "summary_of_the_method": "as §1"}, "[7]": {"molecular_target": "PUM1 PUF domain R3-PRE (Homo sapiens, UniProt Q14671 828-1176, C935P;Q939E)", "summary_of_the_method": "as §1"}, "[8]": {"molecular_target": "PUM1 PUF domain R1-KKT (Homo sapiens, UniProt Q14671 828-1176, S863K;R864K;Q867T)", "summary_of_the_method": "as §1"}, "[9]": {"molecular_target": "PUM1 PUF domain R7-CCR (Homo sapiens, UniProt Q14671 828-1176, S1079C;N1080C;E1083R)", "summary_of_the_method": "as §1"}, "[10]": {"molecular_target": "PUM1 PUF domain R4-PHQ (Homo sapiens, UniProt Q14671 828-1176, N971P)", "summary_of_the_method": "as §1"}, "[11]": {"molecular_target": "PUM1 PUF domain R4-FNL (Homo sapiens, UniProt Q14671 828-1176, N971F;H972N;Q975L)", "summary_of_the_method": "as §1"}, "[12]": {"molecular_target": "PUM1 PUF domain R4-AWP (Homo sapiens, UniProt Q14671 828-1176, N971A;H972W;Q975P)", "summary_of_the_method": "as §1"}, "[13]": {"molecular_target": "PUM1 PUF domain R5-SEQ (Homo sapiens, UniProt Q14671 828-1176, C1007S;R1008E)", "summary_of_the_method": "as §1"}, "[14]": {"molecular_target": "PUM1 PUF domain R5-KAL (Homo sapiens, UniProt Q14671 828-1176, C1007K;R1008A;Q1011L)", "summary_of_the_method": "as §1"}, "[15]": {"molecular_target": "PUM1 PUF domain R5-NIA (Homo sapiens, UniProt Q14671 828-1176, C1007N;R1008I;Q1011A)", "summary_of_the_method": "as §1"}, "[16]": {"molecular_target": "PUM1 PUF domain R2-VYP (Homo sapiens, UniProt Q14671 828-1176, N899V;Q903P)", "summary_of_the_method": "as §1"}, "[17]": {"molecular_target": "PUM1 PUF domain R7-CWP (Homo sapiens, UniProt Q14671 828-1176, S1079C;N1080W;E1083P)", "summary_of_the_method": "as §1"}},
  "data": [
    {"sequence": "GGCUAGAACUAGUGGAUCCCCCGGCGCCCGGCGGCUCGAGCCCGGGUAAGUGAAAAUAGUCUGCAUGCCGCCGGGCGCCAUGCCUGCAGGUCGACUCUAGAAAACAUG", "values": [
      {"measurement": "binding signal", "setting": "[1]", "result": "2.27 log2 enrichment (interaction score)"}
    ]},
    {"sequence": "GGCUAGAACUAGUGGAUCCCCCGGCGCCCGGCGGCUCGAGCCCGGGUAAGUGGAAAUAGUCUGCAUGCCGCCGGGCGCCAUGCCUGCAGGUCGACUCUAGAAAACAUG", "values": [
      {"measurement": "binding signal", "setting": "[1]", "result": "3.61 log2 enrichment (interaction score)"}
    ]},
    {"sequence": "GGCUAGAACUAGUGGAUCCCCCGGCGCCCGGCGGCUCGAGCCCGGGUAAGUGUAAUUAGUCUGCAUGCCGCCGGGCGCCAUGCCUGCAGGUCGACUCUAGAAAACAUG", "values": [
      {"measurement": "binding signal", "setting": "[2]", "result": "1.29 log2 enrichment (interaction score)"},
      {"measurement": "binding signal", "setting": "[3]", "result": "2.94 log2 enrichment (interaction score)"}
    ]},
    {"sequence": "GGCUAGAACUAGUGGAUCCCCCGGCGCCCGGCGGCUCGAGCCCGGGUAAGUGUAAAUAGUCUGCAUGCCGCCGGGCGCCAUGCCUGCAGGUCGACUCUAGAAAACAUG", "values": [
      {"measurement": "binding signal", "setting": "[2]", "result": "4.51 log2 enrichment (interaction score)"},
      {"measurement": "binding signal", "setting": "[4]", "result": "3.11 log2 enrichment (interaction score)"},
      {"measurement": "binding signal", "setting": "[3]", "result": "0.88 log2 enrichment (interaction score)"},
      {"measurement": "binding signal", "setting": "[5]", "result": "1.14 log2 enrichment (interaction score)"},
      {"measurement": "binding signal", "setting": "[6]", "result": "5.65 log2 enrichment (interaction score)"},
      {"measurement": "binding signal", "setting": "[7]", "result": "3.66 log2 enrichment (interaction score)"}
    ]},
    {"sequence": "GGCUAGAACUAGUGGAUCCCCCGGCGCCCGGCGGCUCGAGCCCGGGUAAGUGUAAAUCGUCUGCAUGCCGCCGGGCGCCAUGCCUGCAGGUCGACUCUAGAAAACAUG", "values": [
      {"measurement": "binding signal", "setting": "[8]", "result": "3.84 log2 enrichment (interaction score)"}
    ]},
    {"sequence": "GGCUAGAACUAGUGGAUCCCCCGGCGCCCGGCGGCUCGAGCCCGGGUAAGUCUAAAUAGUCUGCAUGCCGCCGGGCGCCAUGCCUGCAGGUCGACUCUAGAAAACAUG", "values": [
      {"measurement": "binding signal", "setting": "[9]", "result": "3.07 log2 enrichment (interaction score)"}
    ]},
    {"sequence": "GGCUAGAACUAGUGGAUCCCCCGGCGCCCGGCGGCUCGAGCCCGGGUAAGUGUACAUAGUCUGCAUGCCGCCGGGCGCCAUGCCUGCAGGUCGACUCUAGAAAACAUG", "values": [
      {"measurement": "binding signal", "setting": "[10]", "result": "2.14 log2 enrichment (interaction score)"},
      {"measurement": "binding signal", "setting": "[11]", "result": "1.89 log2 enrichment (interaction score)"},
      {"measurement": "binding signal", "setting": "[12]", "result": "5.02 log2 enrichment (interaction score)"}
    ]},
    {"sequence": "GGCUAGAACUAGUGGAUCCCCCGGCGCCCGGCGGCUCGAGCCCGGGUAAGUGUAUAUAGUCUGCAUGCCGCCGGGCGCCAUGCCUGCAGGUCGACUCUAGAAAACAUG", "values": [
      {"measurement": "binding signal", "setting": "[10]", "result": "7.3 log2 enrichment (interaction score)"},
      {"measurement": "binding signal", "setting": "[11]", "result": "3.56 log2 enrichment (interaction score)"},
      {"measurement": "binding signal", "setting": "[12]", "result": "6.43 log2 enrichment (interaction score)"}
    ]},
    {"sequence": "GGCUAGAACUAGUGGAUCCCCCGGCGCCCGGCGGCUCGAGCCCGGGUAAGCGUAAAUAGUCUGCAUGCCGCCGGGCGCCAUGCCUGCAGGUCGACUCUAGAAAACAUG", "values": [
      {"measurement": "binding signal", "setting": "[5]", "result": "2.73 log2 enrichment (interaction score)"}
    ]},
    {"sequence": "GGCUAGAACUAGUGGAUCCCCCGGCGCCCGGCGGCUCGAGCCCGGGUAAGUGUGAAUAGUCUGCAUGCCGCCGGGCGCCAUGCCUGCAGGUCGACUCUAGAAAACAUG", "values": [
      {"measurement": "binding signal", "setting": "[13]", "result": "3.78 log2 enrichment (interaction score)"}
    ]},
    {"sequence": "GGCUAGAACUAGUGGAUCCCCCGGCGCCCGGCGGCUCGAGCCCGGGUAAGUGUAAGUAGUCUGCAUGCCGCCGGGCGCCAUGCCUGCAGGUCGACUCUAGAAAACAUG", "values": [
      {"measurement": "binding signal", "setting": "[7]", "result": "4.92 log2 enrichment (interaction score)"}
    ]},
    {"sequence": "GGCUAGAACUAGUGGAUCCCCCGGCGCCCGGCGGCUCGAGCCCGGGUAAGUGUCAAUAGUCUGCAUGCCGCCGGGCGCCAUGCCUGCAGGUCGACUCUAGAAAACAUG", "values": [
      {"measurement": "binding signal", "setting": "[14]", "result": "3.48 log2 enrichment (interaction score)"}
    ]},
    {"sequence": "GGCUAGAACUAGUGGAUCCCCCGGCGCCCGGCGGCUCGAGCCCGGGUAAGUGUUAAUAGUCUGCAUGCCGCCGGGCGCCAUGCCUGCAGGUCGACUCUAGAAAACAUG", "values": [
      {"measurement": "binding signal", "setting": "[14]", "result": "3.43 log2 enrichment (interaction score)"},
      {"measurement": "binding signal", "setting": "[15]", "result": "4.96 log2 enrichment (interaction score)"}
    ]},
    {"sequence": "GGCUAGAACUAGUGGAUCCCCCGGCGCCCGGCGGCUCGAGCCCGGGUAAGUGUAAAAAGUCUGCAUGCCGCCGGGCGCCAUGCCUGCAGGUCGACUCUAGAAAACAUG", "values": [
      {"measurement": "binding signal", "setting": "[16]", "result": "3.97 log2 enrichment (interaction score)"}
    ]},
    {"sequence": "GGCUAGAACUAGUGGAUCCCCCGGCGCCCGGCGGCUCGAGCCCGGGUAAGUUUAAAUAGUCUGCAUGCCGCCGGGCGCCAUGCCUGCAGGUCGACUCUAGAAAACAUG", "values": [
      {"measurement": "binding signal", "setting": "[17]", "result": "4.38 log2 enrichment (interaction score)"}
    ]}
  ]
}
